KB-V1 MDR tox: qHTS assay for MDR1-selective chemotherapeutics: Primary screen using the drug-selected MDR subline cells KB-V1; Potency, µM (series often up to 46.1 µM), actives largely listed as cytotoxic; AID 1347076, 2019; KB-V1 MDR cells viability, CellTiter-Glo, 72 h; 400,000 compounds, 3.4% hits; further: on the % scale 0 is the no-effect control and ±100 the full control effect; nearly all actives have a fitted effect of over 60% in size
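Compound-treated KB-V1 multidrug-resistant cells, 72 h, 37 degrees C; viability by CellTiter-Glo. Fitted qHTS curves give the values.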
SW480 rereplic: A quantitative high throughput screen for small molecules that induce DNA re-replication in SW480 colon adenocarcinoma cells | AID 624297, 2012 | Potency, µM (titrated, usually from 46.1 µM), without a hit: top-dose re-replication activation, actives largely listed as activators | SW480 DNA re-replication, Hoechst DNA content imaging, 48 h | 340,000 compounds, 1.8% hits; further: % of control where 0% means no effect; nearly all actives have a fitted effect of over 55% in size
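250 cells/well; 23 nL cpd via pin tool; 48 hr, 37 C, 5% CO2; Hoechst 40 min; imager read of total nuclear intensity, ex 405/em 500-530 nm.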
MCF10A rereplic: A quantitative high throughput screen for small molecules that induce DNA re-replication in MCF 10a normal breast cells; MCF 10A DNA re-replication, Hoechst nuclear intensity, 48 h; Potency, µM (doses to about 46.1 µM), for inactives: at the top dose activity, positive = re-replication, most hits filed as activators; 350,000 compounds, 2.9% hits; further: % of control where 0% means no effect; nearly all actives have a fitted effect of over 50% in size
KB-3-1 tox: qHTS assay for MDR1-selective chemotherapeutics: Primary screen using the parental adenocarcinoma cell KB-3-1 | Potency, µM (titrated, usually from 46.1 µM), usual class: cytotoxic | KB-3-1 viability, CellTiter-Glo ATP luminescence, 72 h | 400,000 compounds, 1.4% hits; further: on the % scale 0 is the no-effect control and ±100 the full control effect; nearly all actives have a fitted effect of over 60% in size
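Luminescent ATP read-out (CellTiter-Glo) measures survival of drug-naive KB-3-1 cells after 72 h compound exposure at 37 °C. Titration series was screened from lowest to highest concentration, with DMSO vehicle plates as background controls.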
TSG101-PTAP inh: qHTS Assay for Iinhibitors of HIV-1 Budding by Blocking the Interaction of PTAP/TSG101; Fluorescence polarization, FITC-PTAP peptide / Tsg101 binding; Potency, µM (series often up to 115 µM), without a hit: at the top dose activity change, negative = inhibition, most hits filed as inhibitors; 340,000 tested, under 10 active; active means well fitted inhibition curve with a large enough effect in the main read-out, with a control signal flat, not every such curve was filed as active; inconclusive means small, poorly fitted or top-dose-only effect, or effect the other way, or a change in a side signal; inactive means no such curve, though single readings can be large or run the other way; further: % of control where 0% means no effect
Target sequence (Q99816 whole entry, looked up): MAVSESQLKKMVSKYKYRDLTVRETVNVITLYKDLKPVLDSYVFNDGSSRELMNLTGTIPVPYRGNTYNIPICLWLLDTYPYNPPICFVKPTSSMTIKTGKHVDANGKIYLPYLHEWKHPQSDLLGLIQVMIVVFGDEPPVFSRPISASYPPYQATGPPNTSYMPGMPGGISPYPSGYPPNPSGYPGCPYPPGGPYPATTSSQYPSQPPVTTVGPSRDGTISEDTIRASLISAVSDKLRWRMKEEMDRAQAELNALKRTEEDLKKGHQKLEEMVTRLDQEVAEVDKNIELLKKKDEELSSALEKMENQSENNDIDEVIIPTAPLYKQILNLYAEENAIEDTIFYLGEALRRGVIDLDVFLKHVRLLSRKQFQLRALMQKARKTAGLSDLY
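Fluorescence polarization binding of Tsg101 binding domain (10 uM final) to FITC-labeled PTAP peptide (50 nM final) in HEPES pH 7.5 buffer with NaCl, Tween 20, EDTA, TCEP. Compounds added before peptide; binding 20 min at RT.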
RGS4 inhibitor: Inhibitors of Regulator of G Protein Signaling (RGS) 4: qHTS | Regulator of G-protein signaling 4 (Homo sapiens), P49798 | Transcreener GDP fluorescence polarization, RGS4-accelerated GTP hydrolysis | Potency, µM (titrated, usually from 114 µM), for inactives: at the top dose activity change, negative = inhibition, usual class: inhibitors | 390,000 compounds, 0.039% hits; further: on the % scale 0 is the no-effect control and ±100 the full control effect; nearly all actives have a fitted effect of over 75% in size
Target sequence (P49798 whole entry, looked up): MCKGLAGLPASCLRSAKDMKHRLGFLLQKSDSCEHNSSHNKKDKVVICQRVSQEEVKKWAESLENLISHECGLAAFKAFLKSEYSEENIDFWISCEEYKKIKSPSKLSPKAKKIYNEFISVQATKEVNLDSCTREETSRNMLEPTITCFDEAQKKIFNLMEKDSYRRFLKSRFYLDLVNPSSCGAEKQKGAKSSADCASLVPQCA
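MLSMR compounds (23 nl, pin-transferred) preincubated 10 min at room temperature with a 500nM (2x) first reagent, then RGS4 at 900nM (2x) plus Transcreener GDP mix added; fluorescence polarization (620/688 nm) read before and after 90 min at 30 °C.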
* = called active by the depositor; i = inactive; ? = inconclusive; . = no result given; [ ] = another dose, or the depositor's remark. Rows were chosen to be rich in hits. Some 6.6% of all compounds tested hit in one or more screens of this group. Unless noted, the call rests on the fitted dose curve; in most records, active means well fitted curve in the direction sought with a large enough effect; inconclusive means small, poorly fitted or top-dose-only effect, or another doubt; inactive means no such curve, though single readings can be large; an effect the other way counts as inactive or inconclusive. Potency means the concentration at half of the fitted maximal effect.

SMILES	KB-V1 MDR tox	SW480 rereplic	MCF10A rereplic	KB-3-1 tox	TSG101-PTAP inh	RGS4 inhibitor
COC(=O)c1ccsc1NC(=O)CN1CCN(Cc2ccc3c(c2)OCO3)CC1	16µM*	0%	24%	i	-2%	-23%
C=Cc1ccc(CSc2nc(-c3ccccc3C)nc3c2Cc2c(CO)cnc(C)c2O3)cc1	i	.	.	i	.	-24%
CCCc1nnc(NC(=O)c2nc(S(=O)(=O)Cc3cccc(C)c3)ncc2Cl)s1	i	?	?	i	-1%	-42%
CCCc1c(C)[nH]c2ccc(C(=O)O)cc2c1=S	i	4%	-1%	i	-2%	-23%[11.4 µM]
CCc1cc(C(=O)Nc2c(C)nn(Cc3ccc(C)cc3)c2C)no1	?	.	.	i	.	-19%
CC(C)NC(=O)C1C(c2ccc(C(F)(F)F)cc2)=Nc2ccccc2N1C(=O)c1cc2ccccc2[nH]1 (configuration not stated)	i	.	.	i	.	.
Cc1ccc(C(=O)CCNc2ccccc2)o1	i	?	7.1µM*	i	1%	16%
C=CC[n+]1c(-c2ccc(OC)cc2)csc1NNC(=O)Nc1ccccc1	23µM*	3%	11%	i	-9%	-39%
COc1ccc(/C=N/NC(=O)CCSc2nc3ccccc3s2)cc1	i	10µM*	?	?	-12%	6%[11.4 µM]
COc1ccc(CCNC(=O)CCc2c(C)nc3c(c(C)nn3-c3ccc(C)c(C)c3)c2C)cc1OC	i	.	.	i	.	-15%
O=C(COC(=O)c1cc2ccccc2oc1=O)Nc1cccc(Br)c1	i	-7%	5%	i	1%	-14%
Nc1nc(-c2cc(O)ccc2[N+](=O)[O-])cc(-c2ccccc2)c1[N+](=O)[O-]	i	23µM*	1.8µM*	i	-1%	-21%
Cc1ccccc1CNC(=O)CN1C(=O)CCCc2ccccc21	i	.	.	i	.	6%
COc1ccccc1Nc1nc(-c2ccccc2)nc2ccccc12	i	0.58µM*	5%	i	1%	-23%
c1ccc(C(NCc2cccnc2)(c2ccccc2)c2ccccc2)cc1	.	.	.	.	.	16%[56.9 µM]
Cc1ccc(NC(=O)N2CCN(Cc3ccc4c(c3)OCO4)CC2)cc1	21µM*	-1%	0%	i	.	30%
CCc1ccccc1NC(=O)c1ccc2[nH]c(C)c(C)c2c1	i	.	.	i	.	-19%
CCOC(=O)c1c(C)oc2nc(C)nc(N3CCN(c4cccc(C(F)(F)F)c4)CC3)c12	16µM*	.	.	?	.	-30%
O=C1CCCc2cc(S(=O)(=O)NCC3CCC(C(=O)Nc4ccc(Cl)cc4)CC3)ccc2N1 (configuration not stated)	i	.	.	i	.	2%
CCOC(=O)C1=C(C)NC(=O)NC1c1ccc(OC)c(Cl)c1 (configuration not stated)	21µM*	-5%	-7%	i	-7%	-4%
Cc1ccc(-c2cc(C(=O)N/N=C/c3c(C)nn(-c4ccccc4)c3C)n[nH]2)s1	i	1.3µM*	?	i	-7%	2%
Cc1nn(-c2ccccc2)c(Cl)c1/C=N/NC(N)=O	2.1µM*	?	-21%	?	-2%	11%
Cc1cc(C(=O)COC(=O)c2ccc3c(c2)NC(=O)CS3)c(C)n1CC1CCCO1 (configuration not stated)	12µM*	?	?	i	-6%	-39%
Cc1ccc(NC(=O)CCC(=O)N/N=C/c2ccccc2O)cc1	i	11%	1%	i	0%	-31%
O=C1CCCN1c1ccc(S(=O)(=O)Nc2ccc3c(c2)OCCO3)cc1	18µM*	-2%	1%	18µM*	1%	-18%
SMILES	KB-V1 MDR tox	SW480 rereplic	MCF10A rereplic	KB-3-1 tox	TSG101-PTAP inh	RGS4 inhibitor
N#Cc1ccc(CSc2nc3c(c(=O)[nH]2)CCC3)cc1	i	.	.	i	.	-3%
O=C(c1ccccc1)N1CCn2c(nc3ccccc32)C1	i	-20%	11%	i	1%	13%
Cc1onc(-c2ccccc2)c1C(=O)Nc1nnc(C(C)C)s1	i	-18%	-1%	i	0%	0%
Oc1ccc(CN2CCc3ccccc3C2)c2cccnc12	?	?	2.3µM*	4.6µM*	-4%	?
O=C(CSC1=Nc2ccccc2C2=NC(c3ccccc3)C(=O)N12)NC1CCCCC1 (configuration not stated)	i	-1%	?	i	13%	25%
CC1CCN(c2nc3ccc(C(=O)NCCCN4CCCCC4C)cc3s2)CC1 (configuration not stated)	i	21µM*	26%	i	-3%	4%
COC(=O)c1ccccc1NC(=O)N1c2ccccc2CC1C (configuration not stated)	23µM*	-2%	?	i	-3%	-16%
N#Cc1c(N)nc(Sc2ccc(Cl)cc2)c(C#N)c1-c1ccccc1Cl	23µM*	?	?	4.6µM*	3%	-14%
OC1CCCN(c2c3c(nc4cc(-c5cccc(Cl)c5)nn24)CCC3)C1 (configuration not stated)	16µM*	6%	-5%	i	-5%	-31%
S=C(NCCSCc1c(Cl)cccc1Cl)Nc1ccccc1	21µM*	2%	?	?	-4%	10%
O=C(NC1CCCC1)C(C1CC1)n1c(-c2cc3ccccc3[nH]2)nc2ccccc21 (configuration not stated)	?	.	.	i	.	.
COc1cc2c(cc1NC(=O)c1cccc(S(=O)(=O)N(C)C)c1)oc1ccccc12	10µM*	?	?	i	0%	-11%
